Consider 15 molecules from PubChem BioAssay (NCATS).

Assay [1] deals with Cellular tumor antigen p53 (Homo sapiens) (UniProt P04637). Nature of the assay: Primary qHTS for small molecule compounds that upregulate eGFP-tagged delta133p53alpha (in N-terminal) cells. (AID 2060322).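 For activation: series mostly up to about 56 µM; 0% = DMSO vehicle and 100% = reference activator.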 Note: nearly all actives have a fitted effect of over 75% in size. Note: potency is the fitted concentration of half-maximal effect. The conditions noted are these: NCI-H358 eGFP-delta133p53alpha fluorescence, 24 h; activation: stronger effect = higher value. Summed up: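 NCI-H358 cells pre-induced 24 h with 10 ng/ml doxycycline to express N-terminal eGFP-delta133p53alpha, then dosed 24 h at 37C without doxycycline; fixed, Hoechst-stained, GFP intensity by laser scanning cytometry, normalized to DMSO (0%) and 57.5 uM 5-azacytidine (100%).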
Sequence of Cellular tumor antigen p53 (Homo sapiens) (P04637 whole entry, looked up): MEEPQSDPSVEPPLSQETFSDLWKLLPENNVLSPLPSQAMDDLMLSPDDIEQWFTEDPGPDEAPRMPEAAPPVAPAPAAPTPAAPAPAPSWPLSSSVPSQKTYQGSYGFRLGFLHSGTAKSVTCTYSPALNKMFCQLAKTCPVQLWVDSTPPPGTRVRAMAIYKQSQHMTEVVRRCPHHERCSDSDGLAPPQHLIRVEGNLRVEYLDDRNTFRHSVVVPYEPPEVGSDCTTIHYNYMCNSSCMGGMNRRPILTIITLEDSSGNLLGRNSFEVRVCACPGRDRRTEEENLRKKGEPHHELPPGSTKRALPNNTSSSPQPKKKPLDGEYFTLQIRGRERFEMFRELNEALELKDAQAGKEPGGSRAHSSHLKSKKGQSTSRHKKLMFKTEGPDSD
On the technique in general: qHTS replaces the single test concentration by a dilution series.

Assay [2] addresses Aldehyde dehydrogenase, mitochondrial (Homo sapiens) (UniProt P05091). The experiment in a line: qHTS for Inhibitors of the Aldehyde Dehydrogenase Family (ALDH2) Primary screen (AID 2061308).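 Note: plate controls were vehicle for no effect and reference inhibitor for full effect; nearly all actives have a fitted effect of over 55% in size.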
Assay [3] addresses Retinaldehyde dehydrogenase 3 (Homo sapiens) (UniProt P47895). Nature of the assay: qHTS for Inhibitors of the Aldehyde Dehydrogenase Family (ALDH1A3) Validation screen (AID 2061312). Note: % is set by controls: 0 for no effect and ±100 for the full control effect; nearly all actives have a fitted effect of over 45% in size.
For assay [4] the target is unchanged. The experiment in a line: qHTS for Inhibitors of the Aldehyde Dehydrogenase Family (ALDH1A3) Primary screen (AID 2061315).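 Note: plate controls were DMSO vehicle for no effect and reference inhibitor for full effect.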
Assay [5] can be described thus: BET inhibitor-based combinations targeting novel dependencies in MECOM-rearranged (r) AML: SET-2 cell line (AID 2202231).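 For viability: plate controls were DMSO treated cells for no effect and wells without cells for full effect.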 Note: nearly all actives have a fitted effect of over 35% in size. Note: potency is the fitted concentration of half-maximal effect. The following applies: SET-2 AML cells viability, CellTiter-Glo luminescence, 48 h; viability: stronger effect = lower value, concentration not given here. An outline of the steps: (§1)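 AML cell lines seeded at 500 cells/well, treated with 11-point dose curves for 48 h. Viability by CellTiter-Glo luminescence, normalised to DMSO and empty wells; activity expressed as AUC and per-cell-line Z-transformed AUC.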

The nature of assay [6]: BET inhibitor-based combinations targeting novel dependencies in MECOM-rearranged (r) AML: OCI-AML3 cell line (AID 2202232). Note: nearly all actives have a fitted effect of over 35% in size. Note: potency is the fitted concentration of half-maximal effect. The conditions noted are these: Potency: OCI-AML3 viability. Summed up:
as §1

Assay [7] can be described thus: BET inhibitor-based combinations targeting novel dependencies in MECOM-rearranged (r) AML: MV-4-11 cell line (AID 2202233). Note: nearly all actives have a fitted effect of over 45% in size. Note: potency is the fitted concentration of half-maximal effect. Summed up:
(§2)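 Cells at 500/well were exposed for 48 hr to MIPE v5.0 drugs as 11-point dose curves. Viability was read by CellTiter-Glo luminescence and normalized to DMSO and empty-well controls. Activity was expressed as AUC and per-cell-line Z-AUC.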

Assay [8] in a line: BET inhibitor-based combinations targeting novel dependencies in MECOM-rearranged (r) AML: UCSD-AML1 cell line (AID 2202235). Note: nearly all actives have a fitted effect of over 40% in size. Note: potency is the fitted concentration of half-maximal effect. Summed up: as §2
A short description of assay [9]: BET inhibitor-based combinations targeting novel dependencies in MECOM-rearranged (r) AML: AML-191 cell line (AID 2202236; note: nearly all actives have a fitted effect of over 35% in size; note: potency is the fitted concentration of half-maximal effect). Summed up: as §1
Assay [10] can be described thus: BET inhibitor-based combinations targeting novel dependencies in MECOM-rearranged (r) AML: AML-194 cell line (AID 2202237; note: nearly all actives have a fitted effect of over 40% in size; note: potency is the fitted concentration of half-maximal effect). Summed up:
as §1

Assay [11] is described as follows: BET inhibitor-based combinations targeting novel dependencies in MECOM-rearranged (r) AML: HNT-34 cell line (AID 2202234). Note: nearly all actives have a fitted effect of over 35% in size. Note: potency is the fitted concentration of half-maximal effect. Summed up: as §2

Several values for one entry are separate records, joined by “and”; a condition that tells them apart may be missing. Equal entries are not always repeated. Records with an inconclusive call do not appear. Unmarked numbers belong to inactive results. Activity calls are given as the source filed them. Calls come from the whole dose curve; as a rule, active = well fitted curve in the direction sought with a large enough effect; inconclusive = small, poorly fitted or top-dose-only effect, or another doubt; inactive = no such curve, though single readings can be large; an effect the other way counts as inactive or inconclusive.

With `CC(C)(C)c1cc(C(=O)O)c(NC(=O)Nc2ccc3[nH]ncc3c2)s1`, the activation in assay [1] was 7.87% and -13.8%. In addition, the Potency result in [2], in assay [3], in assay [4], in assay [6], in assay [8] and in [9] was “inactive” each time. The Potency entry in [10] is “inactive”. Besides, in assay [5], the viability (usually a read-out of living cells in per cent, often relative to untreated cells) is 118%. For the same molecule, the Potency in [7] is 18600 nM (active).
Regarding `Cc1c(-c2ccnn2C)cc(C(=O)NCc2ccc(S(C)(=O)=O)cn2)c(=O)n1-c1cccc(C(F)(F)F)c1`, the activation in assay [1] was -2.86% and -5.25%. The Potency result in [2], in assay [3], in [4], in [6], in assay [7] and in assay [11] was “inactive” throughout. Besides, the Potency result in assay [8], in [9] and in [10] was “inactive” throughout. Besides, in assay [5], the viability is 103%.
On to `COc1ccc(-n2nc(C(N)=O)c3c2C(=O)N(c2ccc(N4CCCCC4=O)cc2)CC3)cc1`, for which, in assay [1], the activation is 22.9% and -7.16%. In addition, the Potency entry in assay [2], in assay [3], in assay [4], in [6], in [7] and in [9] was “inactive” each time. In addition, the Potency entry in assay [10] is “inactive”. For the same molecule, the viability in assay [5] was 101%.
Turning to `COc1ccc(CCC(=O)Nc2nc3ccc(Cl)cc3s2)cc1OC`, the activation in assay [1] is 9.8% and 1.91%. In addition, the Potency entry in [2], in assay [3], in [4], in [6], in assay [7] and in assay [8] was “inactive” each time. In addition, the Potency entry in [9] and in assay [10] was “inactive” each time. Besides, the viability in [5] is 120%.
With `CC(C)OC(=O)C1=CN(C(=O)c2ccc(F)c(F)c2)CC(C)(C)c2c1[nH]c1ccccc21`, the activation in assay [1] is -3.85% and 0.955%. Further, the Potency entry in assay [2], in assay [3], in assay [4], in assay [6], in assay [7] and in assay [11] was “inactive” throughout. Moreover, the Potency result in assay [8], in assay [9] and in assay [10] was “inactive” each time. For the same molecule, the viability in assay [5] was 109%.
As to `Cc1cccc(-c2nn3c(c2-c2ccnc4ccc(C(N)=O)cc24)CCC3)n1`, the activation in assay [1] is -7.16%. Besides, the Potency entry in assay [2], in assay [3], in assay [4], in [6], in assay [7] and in assay [11] was “inactive” throughout. Also, the Potency entry in [8], in assay [9] and in assay [10] was “inactive” throughout. Moreover, the viability in [5] was 108%.
Take `O=C(O)CCNc1cc(N2CCc3ccccc3CC2)nc(-c2ccccn2)n1`: in assay [1], the activation is -6.15% and -0.477% and 0.955%. Moreover, the Potency entry in assay [2], in [3], in assay [4], in assay [6], in assay [7] and in assay [11] was “inactive” each time. The Potency result in assay [8], in assay [9] and in [10] was “inactive” each time. Besides, in assay [5], the viability is 103%.
In the case of `Cc1cc2c(s1)Nc1ccccc1N=C2N1CCN(C)CC1`, the activation in [1] was -5.86% and 20.9% and -11.5%. In addition, the Potency result in assay [2], in [3], in assay [4], in assay [6], in assay [7] and in [11] was “inactive” throughout. The Potency result in assay [8], in assay [9] and in assay [10] was “inactive” each time. In addition, the viability in assay [5] is 111%.
In the case of `CC[C@@]1(O)C(=O)OCc2c1cc1n(c2=O)Cc2cc3cc(O)ccc3nc2-1`, the Potency in assay [1] is 1.51 µM (active) and 19.3 µM (active); in assay [5], 33.2 nM (active); in [6], 14.8 nM (active); in assay [7], 6.6 nM (active); in [11], 7.4 nM (active); in [8], 13.2 nM (active). The Potency in assay [9] was 13.2 nM (active); in assay [10], 20.9 nM (active). Besides, the Potency result in assay [2], in [3] and in assay [4] was “inactive” in each case.
Turning to `COc1ccc(-n2c(SCCCN3C(=O)c4cccc5cccc(c45)C3=O)nnc2-c2ccncc2)cc1`, in assay [1], the activation is -13.4%. The Potency entry in [2], in assay [3], in assay [4], in assay [6], in assay [7] and in assay [11] was “inactive” in each case. The Potency entry in assay [8], in assay [9] and in [10] was “inactive” each time. In addition, the viability in [5] is 102%.
As to `COC(=O)N(C)c1c(N)nc(-c2nn(Cc3ccccc3F)c3ncccc23)nc1N`, the activation in [1] is -15.8%. Also, the Potency result in assay [2], in [3], in assay [4], in assay [6], in assay [7] and in assay [9] was “inactive” each time. Also, the Potency entry in assay [10] was “inactive”. The viability in assay [5] is 119%.
For `CCc1cccc2c3c([nH]c12)[C@@](CC)(CC(=O)O)OCC3`, the activation in [1] is -4.77%. For the same molecule, the Potency result in [2], in [3], in [4], in assay [6], in [7] and in assay [11] was “inactive” in each case. Moreover, the Potency entry in assay [8], in [9] and in assay [10] was “inactive” throughout. Further, in assay [5], the viability was 112%.
With `Cc1c(F)cc(C(=O)NC2CC2)cc1-c1ccc(C(=O)NCC(C)(C)C)cn1`, the activation in assay [1] was 2.86%. The Potency result in assay [2], in assay [3], in assay [4], in [6], in assay [7] and in [11] was “inactive” each time. Also, the Potency result in [8] and in assay [10] was “inactive” in each case. The viability in [5] was 92.7%.
Turning to `CC(=O)Nc1ccc([C@H](C)C(=O)Nc2ncc(C(C)C)s2)cc1`, the Potency was 3.06 µM (active) and 2.69 µM (active) in [1]; 3320 nM (active) in assay [5]; 7420 nM (active) in assay [6]; 5250 nM (active) in [7]; 3320 nM (active) in assay [11]; 3320 nM (active) in assay [8]. Besides, the Potency in assay [9] was 1860 nM (active); in [10], 2950 nM (active). The Potency result in assay [2], in assay [3] and in [4] was “inactive” each time.
For `CC(C)(OCc1nn(Cc2ccccc2)c2ccccc12)C(=O)O`, the activation in assay [1] is -10.7% and 1.91%. The Potency entry in assay [2], in assay [3], in assay [4], in assay [6], in [7] and in [11] was “inactive” throughout. Besides, the Potency entry in assay [8] and in [10] was “inactive” in each case. Also, the viability in assay [5] was 104%.
